High-throughput results deposited in PubChem BioAssay by National Center for Advancing Translational Sciences (NCATS).
HP1b binding inh = HP1-beta chromodomain-methylated histone interaction inhibition; P83916; AlphaScreen HP1-beta / biotin-H3K9me3 peptide binding; Potency, µM (highest dose often 114 µM), for the others: top-dose activity change, negative = inhibition, hits mostly inhibitors; 390,000 compounds, 0.56% hits; AID 540317; further: potency means the concentration at half of the fitted maximal effect; nearly all actives have a fitted effect of over 70% in size
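AlphaScreen: HP1-beta (50 nM) preformed 30 min with biotin-H3(1-18)K9me3 peptide (50 nM) in PBS pH 7.4, 0.01% Tween-20. Compound added for 30 min at RT, then streptavidin donor/nickel chelate acceptor beads (10 ug/mL) for 30 min.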
JMJD2A Tudor = inhibitors of human JMJD2A Tudor domain; O75164; AlphaScreen JMJD2A-Tudor / H3K4me3 peptide binding; Potency, µM (series often up to 114 µM), for the others: at the highest dose activity change, negative = inhibition, hits mostly inhibitors; 390,000 compounds, 4.4% hits; further: potency means the concentration at half of the fitted maximal effect; on the % scale 0 is the no-effect control and ±100 the full control effect; nearly all actives have a fitted effect of over 50% in size
L3MBTL1 inh-1 = inhibitors of human L3MBTL1. Potency, µM (top dose mostly 57.1 µM), without a hit: at the top dose activity, negative = inhibition, most hits filed as inhibitors. 230,000 compounds, 0.66% hits. Q9Y468. AID 485360. AlphaScreen L3MBTL1–H3K9me1 peptide binding; further: potency means the concentration at half of the fitted maximal effect; on the % scale 0 is the no-effect control and ±100 the full control effect; nearly all actives have a fitted effect of over 60% in size
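Displacement of a biotinylated histone H3(1-15) peptide monomethylated at Lys9 (75 nM) from L3MBTL1 (50 nM) was measured by AlphaScreen after a 30 min room-temperature compound incubation; cefsulodin titration served as intraplate control.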
G9a inh = blocks human histone lysine methyltransferase G9a. Q96KQ7. 350,000 compounds, 8.8% hits. Potency, µM (doses to about 102 µM), for the others: top-dose activity, negative = inhibition, usual class: inhibitors. G9a H3K9 monomethylation, AlphaScreen, 2 h; further: potency means the concentration at half of the fitted maximal effect; on the % scale 0 is the no-effect control and ±100 the full control effect; nearly all actives have a fitted effect of over 75% in size
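AlphaScreen detection with an anti-monomethyl H3K9 antibody quantified product after a 2 h room-temperature reaction containing 500 nM biotinylated H3K9 peptide, 20 µM SAM and 20 nM enzyme, which had been preincubated 15 min with compound.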
PI5P4K alpha inh = inhibitors of human PI5P4K alpha | PI5P4Kalpha enzyme, ADP-Glo luminescence, 60 min; stronger effect = lower value | max response, % | 330,000 compounds, 1.2% hits; active means max response of -50% or lower; inconclusive means between -30% and -50%; inactive means -30% or higher; further: value at the top dose of about 77 µM; on the % scale 0 is the no-effect control and ±100 the full control effect
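Human PI5P4Kalpha with substrate in 0.038 M HEPES pH 7.4, 0.28 mM EGTA, 0.1% CHAPS, 5% DMSO; reaction started with 5 microM ATP (final), 60 min at room temperature. ADP formed read by ADP-Glo luminescence.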
BAZ2B block = blocks human BAZ2B | AlphaScreen BAZ2B-H3K14Ac peptide displacement | Potency, µM (top dose mostly 114 µM), for inactives: at the highest dose activity change, negative = inhibition, hits mostly inhibitors | 360,000 compounds, 4.4% hits | AID 504333; further: potency means the concentration at half of the fitted maximal effect; on the % scale 0 is the no-effect control and ±100 the full control effect; nearly all actives have a fitted effect of over 60% in size
Target sequence (Q9UIF8 whole entry, looked up): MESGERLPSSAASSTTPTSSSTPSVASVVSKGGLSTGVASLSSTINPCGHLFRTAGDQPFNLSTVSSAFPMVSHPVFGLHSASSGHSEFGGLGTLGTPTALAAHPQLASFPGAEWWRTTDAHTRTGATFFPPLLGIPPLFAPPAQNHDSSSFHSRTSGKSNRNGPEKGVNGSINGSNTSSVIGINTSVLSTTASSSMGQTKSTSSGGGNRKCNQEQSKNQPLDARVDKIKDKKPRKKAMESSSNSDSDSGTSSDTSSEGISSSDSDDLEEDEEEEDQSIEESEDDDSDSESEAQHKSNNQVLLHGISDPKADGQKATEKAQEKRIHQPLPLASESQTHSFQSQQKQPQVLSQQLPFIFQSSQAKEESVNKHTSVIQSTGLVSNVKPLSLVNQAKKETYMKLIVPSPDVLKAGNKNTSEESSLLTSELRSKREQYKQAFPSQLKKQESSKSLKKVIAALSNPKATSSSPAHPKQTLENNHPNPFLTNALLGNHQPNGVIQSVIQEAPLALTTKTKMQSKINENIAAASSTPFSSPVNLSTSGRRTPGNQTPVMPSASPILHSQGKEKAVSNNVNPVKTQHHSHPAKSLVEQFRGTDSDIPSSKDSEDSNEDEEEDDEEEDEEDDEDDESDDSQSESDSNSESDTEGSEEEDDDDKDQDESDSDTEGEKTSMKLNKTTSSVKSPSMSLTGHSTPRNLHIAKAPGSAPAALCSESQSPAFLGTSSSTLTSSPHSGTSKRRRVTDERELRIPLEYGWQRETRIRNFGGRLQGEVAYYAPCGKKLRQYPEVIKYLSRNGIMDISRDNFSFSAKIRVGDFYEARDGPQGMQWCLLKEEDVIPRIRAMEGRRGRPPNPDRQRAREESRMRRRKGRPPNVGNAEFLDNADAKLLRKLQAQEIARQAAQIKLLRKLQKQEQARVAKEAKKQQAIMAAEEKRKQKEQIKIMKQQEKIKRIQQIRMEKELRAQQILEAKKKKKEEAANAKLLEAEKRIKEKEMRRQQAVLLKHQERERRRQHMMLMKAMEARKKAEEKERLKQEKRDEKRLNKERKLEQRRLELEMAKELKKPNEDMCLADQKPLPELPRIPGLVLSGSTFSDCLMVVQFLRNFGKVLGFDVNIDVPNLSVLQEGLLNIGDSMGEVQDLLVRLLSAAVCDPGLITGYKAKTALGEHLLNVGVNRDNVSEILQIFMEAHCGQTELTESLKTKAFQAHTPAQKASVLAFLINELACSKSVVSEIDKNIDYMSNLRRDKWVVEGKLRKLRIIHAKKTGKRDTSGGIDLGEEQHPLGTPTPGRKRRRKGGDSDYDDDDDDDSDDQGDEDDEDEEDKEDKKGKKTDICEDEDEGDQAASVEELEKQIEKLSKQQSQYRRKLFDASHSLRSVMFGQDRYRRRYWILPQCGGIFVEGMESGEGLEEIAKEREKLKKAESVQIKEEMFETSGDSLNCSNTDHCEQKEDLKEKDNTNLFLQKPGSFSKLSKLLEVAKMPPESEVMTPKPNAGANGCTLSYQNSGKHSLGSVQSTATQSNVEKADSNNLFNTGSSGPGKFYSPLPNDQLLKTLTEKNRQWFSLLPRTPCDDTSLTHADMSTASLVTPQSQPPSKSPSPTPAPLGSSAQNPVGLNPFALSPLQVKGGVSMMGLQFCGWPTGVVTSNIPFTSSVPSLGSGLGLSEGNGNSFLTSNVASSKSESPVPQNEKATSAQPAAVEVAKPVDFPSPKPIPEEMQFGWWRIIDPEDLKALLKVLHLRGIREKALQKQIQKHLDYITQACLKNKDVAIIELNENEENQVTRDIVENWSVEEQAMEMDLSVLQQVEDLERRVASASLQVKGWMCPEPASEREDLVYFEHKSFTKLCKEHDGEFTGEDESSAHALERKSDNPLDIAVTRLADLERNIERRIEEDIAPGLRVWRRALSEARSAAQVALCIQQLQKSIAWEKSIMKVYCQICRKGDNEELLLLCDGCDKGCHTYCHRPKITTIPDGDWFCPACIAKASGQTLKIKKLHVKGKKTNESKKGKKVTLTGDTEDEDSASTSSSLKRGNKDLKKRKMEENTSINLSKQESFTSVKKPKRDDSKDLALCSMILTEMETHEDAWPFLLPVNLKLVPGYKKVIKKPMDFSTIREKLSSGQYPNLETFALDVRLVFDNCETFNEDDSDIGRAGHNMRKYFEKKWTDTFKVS
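Compounds, titrated to a top concentration of 110 uM, were incubated 30 min at room temperature with preformed BAZ2B/acetyl-K14 H3 peptide complex (50 nM each). Proximity signal was measured by AlphaScreen after 20 min with beads.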
L3MBTL1 inh-2 = validation of human L3MBTL1 methyl-lysine binding inhibitors; Potency, µM, most hits filed as inhibitors; shares compounds with L3MBTL1 inh-1; 500 compounds, 91% hits; AID 540279; L3MBTL1 methyl-lysine binding inhibition, biochemical qHTS; further: potency means the concentration at half of the fitted maximal effect; nearly all actives have a fitted effect of over 70% in size
AlphaScreen ctr2 = interferes with AlphaScreen signal in L3MBTL1 counterscreen; shares compounds with L3MBTL1 inh-1; AlphaScreen counterscreen, signal inhibition; Potency, µM (titrated, usually from 57.1 µM), for the others: at the top dose activity change, negative = inhibition, most hits filed as inhibitors; 500 tested, under 10 active; AID 602224; further: potency means the concentration at half of the fitted maximal effect; 0% is about no effect
Starred values were filed as active, the others as inactive; ? = inconclusive; · = not tested or not shown; [ ] = remark or other dose. Hits are enriched below; roughly 11% of the tested compounds scored in any of these assays. Unless noted, the call rests on the fitted dose curve; in most records, active means well fitted curve in the direction sought with a large enough effect; inconclusive means small, poorly fitted or top-dose-only effect, or another doubt; inactive means no such curve, though single readings can be large; an effect the other way counts as inactive or inconclusive.

SMILES	HP1b binding inh	JMJD2A Tudor	L3MBTL1 inh-1	G9a inh	PI5P4K alpha inh	BAZ2B block	L3MBTL1 inh-2	AlphaScreen ctr2
Cc1cc(N2CCN(c3cccc(C(F)(F)F)c3)CC2)n2nc(-c3ccccc3C)nc2n1	14%	-23%	·	-4%[59 µM]	·	-18%	·	·
CC(=O)c1ccccc1Oc1cc(NN2CCCCC2)c([N+](=O)[O-])cc1[N+](=O)[O-]	9%	?	20µM*	28µM*	-1	32µM*	27*	?
Cc1cc(C)c(NC(=O)C2CCN(c3nn4c(=O)cc(C)nc4s3)CC2)c(C)c1	46%	7%	·	18%[59 µM]	·	3%	·	·
CCC(C)(C)NS(=O)(=O)c1cc(-c2cc(C)no2)ccc1C	11%	-10%	·	2%[59 µM]	·	6%	·	·
COCCCNC(=O)/C(C#N)=C/c1ccc(OCC(=O)O)c(OC)c1	?	50µM*	3.5µM*	13µM*	?	20µM*	2.1*	?
CCc1ccc(NC(=O)Cn2c(=O)n(Cc3ccc4c(c3)OCO4)c(=O)c3oc4ccccc4c32)cc1	37%	1%	·	-4%[59 µM]	·	-26%	·	·
O=c1[nH]c(Nc2ccccc2Cl)cc2ccccc12	27%	-7%	·	·	2	·	·	·
O=C(O)c1cccc(-n2cccc2/C=C/[N+](=O)[O-])c1	20µM*	22µM*	2.8µM*	10µM*	-88*	32µM*	1.7*	5%
CCN=C1S/C(=C\c2ccc(-c3cccc(C(=O)O)c3)o2)C(=O)N1CC	47%	?	40µM*	40µM*	-27	?	24*	9%
Cc1ccc(-c2cc(-c3ccco3)c(C#N)c(=O)[nH]2)cc1	17%	79µM*	28µM*	-132%[59 µM]	-17	50µM*	21*	-1%
CCCC1Nc2ccc(C(=O)O)cc2C2C=CCC12 (centres undefined)	-17%	56µM*	10µM*	?	-28	45µM*	3.8*	-20%
COc1ccc2c(CC(=O)NCc3ccc4c(c3)OCO4)coc2c1	-19%	40µM*	25µM*	?	·	50µM*	27*	0%
CC1CCC2(CC1)NC(=O)N(CC(=O)Nc1sc3c(c1C(N)=O)CCC3)C2=O (centres undefined)	7%	?	28µM*	50µM*	-87*	50µM*	3.8*	6%
O=C(COC(=O)C1CCN(S(=O)(=O)c2cccs2)CC1)c1cc2ccccc2o1	47%	-5%	32µM*	8.9µM*	2	-9%	?	-1%
O=C(O)c1cccc(-n2cccc2/C=C\[N+](=O)[O-])c1	?	22µM*	32µM*	·	-23	?	21*	14%
O=c1cc(OCc2ccccc2)cc[nH]1	8.9µM*	11µM*	28µM*	?	-7	2.8µM*	6*	-20%
O=C1NC(=Nc2ccc(O)cc2)S/C1=C\C=C\c1ccco1	-8%	-8%[11.4 µM]	16µM*	50µM*	?	?	13*	2%
Cc1nc(C)c(C(=O)Nc2ncc([N+](=O)[O-])s2)o1	-22%	?	40µM*	10µM*	?	?	5.3*	6%
Nc1nc2cc(S(=O)(=O)NC3=NCCCCC3)ccc2s1	30%	-22%	·	-21%[12.7 µM]	-8	-21%	·	·
CC(C)C1Nc2ccc(C(=O)O)cc2C2C=CCC21 (centres undefined)	?	32µM*	4.5µM*	10µM*	?	79µM*	3*	-20%
CCc1cccc(C)c1NC(=O)C1C2CCC(O2)C1C(=O)O (centres undefined)	23%	-1%	·	23%[59 µM]	9	0%	·	·
O=C(Oc1c(CN2CCOCC2)cc(Cl)c2cccnc12)c1ccccc1Br	18%	40µM*	32µM*	-7%	0	20µM*	24*	2%
CC1=CN2C(=N)/C(=C/c3ccc([N+](=O)[O-])o3)C(=O)N=C2S1	?	79µM*	35µM*	?	-67*	45µM*	13*	-9%
O=c1c(Cl)c(Cl)cnn1-c1ccccc1	45%	13%	5%	-11%[59 µM]	1	-4%	·	·
O=C(O)c1cccc(-n2cccc2/C=N/O)c1	?	32µM*	10µM*	?	?	45µM*	2.4*	11%
SMILES	HP1b binding inh	JMJD2A Tudor	L3MBTL1 inh-1	G9a inh	PI5P4K alpha inh	BAZ2B block	L3MBTL1 inh-2	AlphaScreen ctr2
CCN1CCN(CCCN(Cc2ccco2)C(=S)Nc2ccc(Cl)c(C)c2)CC1	10%	-18%	7%	?	2	-20%	·	·
O=C(CCCc1ccccc1)c1ccc2c(c1)OCCO2	373%	205%	57%	159%[59 µM]	·	222%	·	·
CCOC(=O)c1cc(-c2ccc(N3CCOCC3)cc2)nn1-c1ccccc1C(=O)O	?	3.2µM*	14µM*	·	?	13µM*	6.7*	5%
Cc1ccnc2nc(C(=O)Nc3nc(-c4ccccn4)cs3)nn12	59%	22µM*	14µM*	20%[12.7 µM]	?	3.2µM*	4.2*	?
O=C(N/N=C\c1ccccn1)c1ccccc1O	32%	?	·	43%	-2	-1%	·	·
COc1ccc(C(=O)NCCS(=O)(=O)N2CCOCC2)cc1	9%	-10%	6%	-42%	-5	10%	·	·
Nc1cccnc1Oc1ccccc1F	1%	-10%	3%	9%	7	-5%	·	·
O=C1OC(c2ccccc2)(c2cc(Br)c(O)c(Br)c2)c2ccccc21 (centres undefined)	-21%	-36%	·	·	-14	·	·	·
CCCc1nn2c(=O)cc(COC(=O)C3CCCCC3)nc2s1	-31%	-19%	·	7%[59 µM]	·	-22%	·	·
Cc1cc(C)n2c(SC/C(O)=C(\C#N)c3nc4ccccc4[nH]3)nnc2n1	28%	?	16µM*	4%	-81*	?	6*	-20%
COc1ccc2[nH]cc(CCNc3ncncc3-c3ccoc3)c2c1	·	·	·	-7%[0.501 µM]	·	·	·	·
CCOc1ccccc1C(=O)N(Cc1ccc(N(C)C)cc1)CC1CCCO1 (centres undefined)	-20%	?	·	?	·	?	·	·
COc1ccccc1NC(=O)c1ccccc1NC(=O)c1ccccc1	40%	11%	·	-31%[59 µM]	·	-3%	·	·
